Compound activity as filed in PubChem.
Compounds with a hit are over-represented: about 3.3% of the library has one in this group of screens.
NRP1-CendR mod – NRP-1/CendR interaction modulation | inhibition, % at 25 µM | 360,000 compounds, 0.85% hits | AID 602438 | FAM-RPARPAR peptide binding to NRP-1, fluorescence polarization | O14786;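 active means inhibition or corrected inhibition above about 18%, plus a signal ratio from 0.5 to 1.5, limit read from the data, passing the limit was not always enough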
HNF4A DNA FP – change in binding of human HNF4 alpha to DNA; P41235; activity change, % at 10 µM; HNF4a-FITC DNA binding, fluorescence polarization, 1 h; 360,000 compounds, 0.3% hits; in the data active means activity change above about 30%, passing the limit was not always enough
TPT1 inh – C. albicans TPT1 enzyme inhibition; recombinant caTPT1, FP RNA substrate dephosphorylation; inhibition, % at 5 µM; 300,000 compounds, 0.81% hits; AID 1962;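 active means inhibition above the mean of all tested compounds plus 3 SD, set per screening campaign, cut at about 24% in these data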;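 further: plate controls were DMSO alone for no effect and ferristatin control at 100 nM for full effect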
PHOSPHO1 block – inhibitors of human PHOSPHO1 phosphatase. Q8TCT1. recombinant PHOSPHO1, absorbance phosphatase assay. inhibition, % at 13.3 µM. 290,000 compounds, 1.1% hits. AID 1565; in the data active means inhibition above about 60%
Target sequence (Q8TCT1 whole entry, looked up): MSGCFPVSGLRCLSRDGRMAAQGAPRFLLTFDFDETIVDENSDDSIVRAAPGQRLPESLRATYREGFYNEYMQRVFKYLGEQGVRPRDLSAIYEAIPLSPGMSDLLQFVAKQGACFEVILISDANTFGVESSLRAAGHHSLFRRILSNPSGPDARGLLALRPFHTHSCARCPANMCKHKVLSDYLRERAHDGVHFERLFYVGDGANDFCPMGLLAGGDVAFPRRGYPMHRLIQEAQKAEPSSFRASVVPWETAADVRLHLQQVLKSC
CTSL1 counter – blocks F. hepatica cathepsin L1 in PFM18AAP counter-screen; recombinant F. hepatica cathepsin L1, Z-Leu-Arg-MCA fluorescence; inhibition, % at 5.96 µM; 300,000 compounds, 0.49% hits; AID 1906;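 active means inhibition above the mean of all tested compounds plus 3 SD, set per screening campaign, cut at about 17% in these data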;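 further: 0% = plate median of test compound wells and 100% = 1 µM Z-Phe-Ala-diazomethylketone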
Rpn11 inh – blocks the human proteasome subunit Rpn11. O00487. human 26S proteasome, Ub4-pepOG fluorescence polarization; 20S core pre-blocked with epoxomicin. inhibition, % at 20 µM. 360,000 compounds, 0.59% hits;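 active means inhibition at 20 µM, scaled to each plate's controls, above about 33%, limit read from the data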
The depositor's hits bear a star; · = no result given.

SMILES | NRP1-CendR mod | HNF4A DNA FP | TPT1 inh | PHOSPHO1 block | CTSL1 counter | Rpn11 inh
Cc1ccc(-n2ccnc2SCC(=O)O)c(C)c1 | 31.0* | -0.5 | 1.2 | 19.2 | -1.1 | -6.0
O=C(Nc1ccc(N2CCN(C(=O)c3cccs3)CC2)cc1)c1ccc(Br)o1 | 12.1 | 1.0 | · | · | · | -7.5
CCCc1nc2c3ccccc3ccn2c1Cc1cccc(Cl)c1 | -13.0 | 7.4 | · | · | · | 14.5
C#CCOCCOCCOCCNc1nc(N2CCN(C(=O)[C@H]([C@@H](C)CC)n3cc([C@@H](N)Cc4ccc(O)cc4)nn3)CC2)nc(N2CCN(C(=O)[C@H](CCCCN)n3cc([C@@H](N)CC(C)C)nn3)CC2)n1 | · | · | 0.3 | 55.7 | 28.0* | ·
COc1ccc(OC(C)C(=O)NC2CC(C)(C)NC(C)(C)C2)cc1 (centres undefined) | 16.3 | -1.1 | 1.0 | -4.6 | -1.1 | 6.2
COc1ccc(F)cc1-c1cc(C(=O)NCc2ccccc2)[nH]n1 | -5.8 | -2.1 | · | · | · | -5.7
CCOC(=O)C1=C(C)NC2=C(C(=O)c3ccccc32)C1c1cccnc1 (centres undefined) | 39.9* | -6.4 | 0.3 | 26.1 | -1.0 | 7.1
CCCn1c(SCC(=O)NCc2ccc(C)cc2)n[nH]c1=O | -11.1 | -2.0 | 1.2 | 5.5 | 0.3 | -0.3
Cc1nc(SCC(=O)N2CCCCCC2)c2c(=O)n(C)c(=O)n(CC(C)C)c2n1 | 1.6 | -0.9 | · | · | · | 3.1
COc1ccc(C2/C=C\CN(C(=O)C3CCCCC3)CC(=O)N2Cc2ccc(F)cc2)cc1 (centres undefined) | 34.4* | 2.0 | 0.3 | 26.5 | 0.2 | 0.1
COc1cc(/C=C2/C(=N)N3C(SC)=NSC3=NC2=O)ccc1OC(=O)c1ccco1 | -101.7 | 22.1 | 17.8 | 26.9 | -0.7 | 20.3
COc1ccc(/C=N/n2c(-c3cc(C)[nH]n3)n[nH]c2=S)cc1OC | 5.4 | -1.5 | 0.1 | 92.7* | -1.9 | -7.4
CCO/C=C1\N=C(c2ccc(F)cc2)OC1=O | 0.3 | -0.1 | -1.2 | -8.5 | 36.3* | 2.1
Cc1cccn2c(=O)c3cc(C#N)c(=NC(=O)c4ccncc4)n(CCCOC(C)C)c3nc12 | 3.0 | 1.2 | -23.7 | 96.2* | 2.8 | -2.4
COC(=O)c1[nH]c2ccc(C)cc2c1NC(=O)CN1CCc2cc(OC)c(OC)cc2C1 | -8.7 | 12.1 | -1.6 | 69.4* | 1.7 | -1.4
COc1cccc(C2CC(=O)N3CN(c4ccccc4F)CSC3=C2C#N)c1 (centres undefined) | 8.6 | 3.6 | 0.4 | 28.8 | 7.8 | 2.2
Cc1ccc(C)c(N2CCN(C(=O)CCn3c(=S)[nH]c4cc5c(cc4c3=O)OCO5)CC2)c1 | -0.1 | 2.1 | -0.2 | 70.2* | 4.4 | -0.1
COc1cc(O)c(C(CC(=O)N2CCOCC2)c2ccc(N(C)C)cc2)c(OC)c1 (centres undefined) | 24.1* | 0.7 | -0.3 | 30.9 | -3.5 | -6.4
COc1ccc(S(=O)(=O)Nc2ccccc2C(=O)NC2CC2)cc1NC(C)=O | 27.7* | 2.6 | · | · | · | 1.2
C[C@@H]1CN([C@H](C)CO)S(=O)(=O)c2ccc(C#Cc3ccccc3F)cc2O[C@H]1CN(C)C(=O)c1ccc2c(c1)OCO2 | -5.3 | -2.3 | · | · | · | 7.0
CCC1(C)Cc2c(sc3c2c(=O)n(-c2ccccc2)c(=O)n3C)CO1 (centres undefined) | 13.5 | -0.8 | -0.6 | 76.8* | 2.8 | 0.0
COc1ccc(CCCc2nnc(SCc3nc4ccccc4c(=O)[nH]3)n2C)c(C)c1 | 7.7 | 1.4 | -2.3 | 17.1 | 3.6 | -3.8
Cc1ccc(-c2csc3nc(-c4ccncc4)[nH]c(=O)c23)cc1 | -24.8 | 77.3* | 2.3 | 49.5 | -0.4 | ·
Cc1cccc(C(=O)NCC(=O)OCC(=O)N(C)CC(=O)Nc2ccc(F)cc2)c1 | -7.3 | 1.5 | 21.1 | · | 40.3* | 5.5
CCOC(=O)C1CCN(C(=O)Cn2nc(C)n3nc(-c4ccc(CC)cc4)cc3c2=O)CC1 | 4.0 | 2.5 | 0.2 | 23.9 | -0.3 | 4.5
CCCn1nc2cc(C(=O)NCc3ccc(OC(F)(F)F)cc3)ccc2c1OCC | 18.8* | -4.0 | -0.2 | -41.6 | 5.2 | -9.4
Cc1n[nH]c(C)c1S(=O)(=O)N1CCc2ccccc2C1 | 13.1 | -2.0 | -2.7 | 17.4 | -8.3 | 1.6
CCCNC(=S)Nc1cccc(C(F)(F)F)c1 | 25.3* | 2.4 | -4.5 | 3.2 | -1.2 | -3.5
Cc1c(O[C@@H]2O[C@H](CO)[C@@H](O)[C@H](O)[C@H]2O)c(CO)c(O[C@@H]2O[C@H](CO)[C@@H](O)[C@H](O)[C@H]2O)c2c1O[C@@H](c1ccccc1)C[C@@H]2O | 5.4 | -2.5 | · | · | · | -5.1
CCn1c(SCC(=O)c2cc(C)n(C)c2C)nnc1-c1ccccc1 | -2.1 | -2.3 | -1.6 | 62.2* | -3.6 | -7.8
